ELG1 genotox: qHTS screen for small molecules that induce genotoxicity in human embryonic kidney (HEK293T) cells expressing luciferase-tagged ELG1. HEK293T ELG1-luciferase reporter, luminescence, 16 h. Potency, µM (series often up to 46 µM), hits mostly activators. 330,000 compounds, 1.3% hits; note: nearly all actives have a fitted effect of over 60% in size
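Genotoxicity was scored as increased ELG1-luciferase reporter signal, measured by ONE-Glo luminescence (30 min, room temperature). Compound or vehicle exposure of the HEK293T reporter cells lasted 16 hr at 37°C.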
SMN2 splice enh: qHTS Assay for Enhancers of SMN2 Splice Variant Expression; HEK293 SMN2-luciferase splicing reporter, luminescence, 30-36 h; Potency, µM (series often up to 46.1 µM), usual class: activators; 210,000 compounds, 2.8% hits; note: nearly all actives have a fitted effect of over 55% in size
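qHTS luciferase splicing reporter: luminescence rises when SMN2 exon 7 is included in transfected HEK293 cells. Compound exposure lasted 30-36 h at 37C, with 4.5 mM final sodium butyrate as control, followed by a ONE-Glo read.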
NPC1 prom act: qHTS Assay for NPC1 Promoter Activators | Huh7 NPC1 promoter luciferase reporter, 24 h | Potency, µM (titrated, usually from 9.22 µM), hits mostly activators | 320,000 compounds, 2.4% hits | AID 485313, 2010; note: nearly all actives have a fitted effect of over 60% in size
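Luminescence read-out of NPC1 promoter-driven luciferase in stably transfected Huh7 cells; compounds delivered in DMSO and left 24 h at 37C, 5% CO2, qHTS titration format.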
FLuc modulator: qHTS profiling assay for firefly luciferase inhibitor/activator using purifed enzyme and Km concentrations of substrates (counterscreen for miR-21 project); purified FLuc, Km substrates, luminescence inhibition; AID 588342, 2011; 360,000 compounds, 6.9% hits; Potency, µM (doses to about 57.5 µM), hits mostly inhibitors; note: nearly all actives have a fitted effect of over 55% in size
Target sequence (P08659 whole entry, looked up): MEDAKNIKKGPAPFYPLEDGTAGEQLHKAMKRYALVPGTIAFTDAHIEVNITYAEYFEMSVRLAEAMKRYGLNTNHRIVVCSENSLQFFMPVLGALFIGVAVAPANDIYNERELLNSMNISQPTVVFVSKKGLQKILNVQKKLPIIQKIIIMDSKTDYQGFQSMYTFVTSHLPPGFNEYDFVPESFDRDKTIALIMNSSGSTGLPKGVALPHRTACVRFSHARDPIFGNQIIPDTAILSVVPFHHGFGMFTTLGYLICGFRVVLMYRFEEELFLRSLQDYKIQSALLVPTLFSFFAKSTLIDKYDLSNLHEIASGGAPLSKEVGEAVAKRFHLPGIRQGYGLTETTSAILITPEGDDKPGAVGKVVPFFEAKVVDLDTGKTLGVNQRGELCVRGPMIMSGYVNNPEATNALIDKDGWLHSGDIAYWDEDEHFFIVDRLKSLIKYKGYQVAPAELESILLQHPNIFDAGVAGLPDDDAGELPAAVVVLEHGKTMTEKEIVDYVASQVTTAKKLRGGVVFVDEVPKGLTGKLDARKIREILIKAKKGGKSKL
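Purified P. pyralis luciferase, 10 nM final, with Km-level 10 uM D-luciferin and 10 uM ATP in 50 mM Tris acetate pH 7.5, 10 mM Mg acetate, 0.01% Tween-20, 0.05% BSA; 6-point qHTS titration about 60 µM downward; luminescence read.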
Rab9 promoter act: qHTS Assay for Rab9 Promoter Activators; 320,000 compounds, 2.8% hits; Potency, µM (top dose mostly 9.22 µM), hits mostly activators; Huh7 Rab9 promoter-luciferase reporter, luminescence, 24 h; note: nearly all actives have a fitted effect of over 60% in size
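Promoter activation is measured as luciferase luminescence in Huh7 cells stably transfected with a Rab9 promoter–luciferase construct, following 24 h compound exposure at 37 °C and 10 min reagent incubation at ambient temperature.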
Luc counter: Counterscreen for Luciferase (Kinase-Glo TM) Inhibition | Luciferin 4-monooxygenase (Photuris pensylvanica), Q27757 | Kinase-Glo luciferase, ATP luminescence, 8 min | Potency, µM (top dose mostly 38.3 µM), hits mostly inhibitors | 200,000 compounds, 0.28% hits; note: nearly all actives have a fitted effect of over 60% in size
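Kinase-Glo luciferase light output from ATP and luciferin was measured with 10 uM ATP, within the enzyme's linear range. Buffer: 50 mM imidazole pH 7.2, 50 mM KCl, 7 mM MgCl2, 0.01% Tween 20, 0.05% BSA; luminescence read after 8 min at ambient temperature.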
A number is an active result. An excerpt weighted towards active compounds, which were near 7.5% of everything screened. Calls come from the whole dose curve; as a rule, active = well fitted curve in the direction sought with a large enough effect; inconclusive = small, poorly fitted or top-dose-only effect, or another doubt; inactive = no such curve, though single readings can be large; an effect the other way counts as inactive or inconclusive.

`CN(C)Cc1c(O)ccc2c1O/C(=C\C=C\c1ccccc1)C2=O` gave ELG1 genotox inactive, NPC1 prom act inactive, FLuc modulator 13µM and Rab9 promoter act inactive.
`O=C(N/N=C/c1ccc(F)cc1)c1ccccc1` gave ELG1 genotox inconclusive, SMN2 splice enh 18µM, NPC1 prom act 2.8µM, FLuc modulator 12µM, Rab9 promoter act 2µM and Luc counter inactive.
For Cn1cc(Cl)c(C(=O)Nc2cccc(Cl)c2Cl)n1 the results were ELG1 genotox inactive, SMN2 splice enh inactive, NPC1 prom act inactive, FLuc modulator inactive, Rab9 promoter act inactive and Luc counter inactive.
COc1ccccc1-c1c(C)nn2c(N)c(-c3ccc(Cl)cc3)cnc12 was read as ELG1 genotox inactive, NPC1 prom act inactive, FLuc modulator inconclusive and Rab9 promoter act inactive.
For CCCn1c(N)c(N(CCOC)C(=O)CSc2c(Cl)cccc2Cl)c(=O)[nH]c1=O the results were ELG1 genotox inactive.
For CC(=O)c1cccc(NC(=O)c2cc(-c3ccc(F)cc3)on2)c1 the results were ELG1 genotox inactive, SMN2 splice enh inactive, NPC1 prom act inactive, FLuc modulator inconclusive, Rab9 promoter act inactive and Luc counter inactive.
Screening COc1ccc(OCCSc2ncccn2)cc1 returned ELG1 genotox 3.7µM, SMN2 splice enh 14µM, NPC1 prom act 2.2µM, FLuc modulator 7.6µM, Rab9 promoter act 1.6µM and Luc counter inactive.
For Cc1c(C(=O)NCc2ccc(F)cc2)sc2nc(-c3ccc(F)cc3)cn12 the results were FLuc modulator inactive.
For O=C(Nc1nncs1)C1COc2ccccc2O1 (stereo not given) the results were ELG1 genotox inactive, SMN2 splice enh inconclusive, NPC1 prom act inactive, FLuc modulator inconclusive, Rab9 promoter act inactive and Luc counter inactive.
For COc1ccc(C(=O)Nc2ccc(CN3CCS(=O)(=O)CC3)cc2)cc1 the results were ELG1 genotox inactive, NPC1 prom act inactive, FLuc modulator inconclusive and Rab9 promoter act inactive.
For O=C(/C=C/c1ccccc1Cl)NCc1ccco1 the results were ELG1 genotox inactive, SMN2 splice enh inactive, NPC1 prom act inconclusive, FLuc modulator 23.9µM, Rab9 promoter act inactive and Luc counter inactive.
CN(C)/C=C(/C#N)C(=O)c1cccc(Oc2ccc(C(C)(C)C)cc2)c1 was read as ELG1 genotox inactive, SMN2 splice enh inactive, NPC1 prom act inactive, FLuc modulator 15µM, Rab9 promoter act inactive and Luc counter inactive.
For COc1ccc(C(=O)Nc2ccc3c(c2)OCCO3)cc1 the results were ELG1 genotox inconclusive, SMN2 splice enh 1.8µM, NPC1 prom act 0.45µM, FLuc modulator 0.85µM, Rab9 promoter act 0.71µM and Luc counter inactive.
COc1ccc(C2NC(=O)N(C)C3=C2C(=O)N(c2cccc(C(=O)O)c2)C3)cc1 (stereo not given) was read as SMN2 splice enh inactive and FLuc modulator inactive.
`O=C(COc1ccc(Cl)cc1)Nc1cccc(S(=O)(=O)NCc2ccco2)c1` gave ELG1 genotox inactive, NPC1 prom act inactive, FLuc modulator 16.9µM and Rab9 promoter act inactive.
Screening CCOC(=O)Cn1nc(N2CCN(c3ccc(F)cc3)CC2)ccc1=O returned SMN2 splice enh inactive and FLuc modulator inactive.
For O=C(COC(=O)c1cccc(F)c1)Nc1ccc2c(c1)OCCO2 the results were ELG1 genotox inactive, NPC1 prom act inactive, FLuc modulator 1.9µM and Rab9 promoter act inactive.
For O=C1CCNc2ccc(-c3ccccc3)cc21 the results were ELG1 genotox inconclusive, SMN2 splice enh inconclusive, NPC1 prom act inconclusive, FLuc modulator 15µM, Rab9 promoter act inactive and Luc counter inactive.

Bioassay records as filed in PubChem.
